From PubChem BioAssay
ADAM10 inh: ADAM10 inhibition, QFRET primary screen; recombinant ADAM10, EDANS/DABCYL FRET peptide cleavage, 3 h; 370,000 compounds, 0.62% hits; AID 720582; inhibition, % at 7 µM; O14672;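 active = inhibition above a per-campaign cutoff equal to the mean of compounds falling between control-based bounds plus 3 SD, cut at about 20% in these data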
DSG3 Ab inh: human desmoglein-3 autoantibody binding inhibition | binding (percent of control), % at 10 µM | 310,000 compounds, 0.48% hits | DSG3-coupled beads, scFv-anti-DSG3-GFP binding, flow cytometry; stronger effect = lower value;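 active = binding more than 3 SD below its plate's average and above zero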;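 note: hits lower antibody fragment binding to DSG3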
Target sequence (P32926 whole entry, looked up, the tested form may be a part): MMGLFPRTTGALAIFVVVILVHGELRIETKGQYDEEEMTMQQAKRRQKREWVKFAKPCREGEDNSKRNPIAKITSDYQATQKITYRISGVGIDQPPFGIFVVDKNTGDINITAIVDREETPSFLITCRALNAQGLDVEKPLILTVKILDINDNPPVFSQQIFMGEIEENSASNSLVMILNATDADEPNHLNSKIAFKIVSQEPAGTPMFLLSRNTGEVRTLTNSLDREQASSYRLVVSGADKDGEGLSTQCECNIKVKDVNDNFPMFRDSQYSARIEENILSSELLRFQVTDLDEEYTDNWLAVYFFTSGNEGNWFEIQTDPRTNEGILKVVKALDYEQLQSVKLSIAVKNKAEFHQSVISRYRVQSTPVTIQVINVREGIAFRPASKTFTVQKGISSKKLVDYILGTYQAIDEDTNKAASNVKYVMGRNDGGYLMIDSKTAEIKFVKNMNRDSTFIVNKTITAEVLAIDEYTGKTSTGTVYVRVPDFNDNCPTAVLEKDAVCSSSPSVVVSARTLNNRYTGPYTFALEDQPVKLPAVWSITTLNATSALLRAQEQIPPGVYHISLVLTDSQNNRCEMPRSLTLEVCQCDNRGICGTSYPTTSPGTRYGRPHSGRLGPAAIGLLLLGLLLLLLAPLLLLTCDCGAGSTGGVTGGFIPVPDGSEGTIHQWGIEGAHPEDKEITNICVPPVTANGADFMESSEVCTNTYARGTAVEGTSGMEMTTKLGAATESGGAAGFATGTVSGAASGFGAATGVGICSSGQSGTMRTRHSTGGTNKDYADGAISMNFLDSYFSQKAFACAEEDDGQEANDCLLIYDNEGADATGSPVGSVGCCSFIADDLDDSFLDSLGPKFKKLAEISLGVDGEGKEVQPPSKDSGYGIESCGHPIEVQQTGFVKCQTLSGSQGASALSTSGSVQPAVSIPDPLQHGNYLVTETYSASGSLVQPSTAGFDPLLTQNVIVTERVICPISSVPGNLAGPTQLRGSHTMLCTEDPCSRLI
ADAM17 inh: inhibits human ADAM17 | inhibition, % at 6.95 µM | AID 720648 | recombinant ADAM17, EDANS/DABCYL FRET peptide cleavage | 370,000 compounds, 0.83% hits | P78536;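 active = inhibition above the mean of compounds lying between control limits plus 3 SD, set per campaign, cut at about 8.5% in these data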
rCAG RNA binder: r(CAG) repeat RNA binding; TO-PRO-1 dye displacement fluorescence; inhibition, % at 3 µM; 370,000 compounds, 1.3% hits;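 active = inhibition above the plate cutoff, the mean of all test compounds on that plate plus 3 SD, cut at about 35% in these data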;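 note: higher means more dye released from RNA so lower well fluorescence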
MPTP block: permeability transition pore inhibition. isolated mouse mitochondria, Ca2+ swelling absorbance, 30 min. 360,000 compounds, 1.4% hits. inhibition, % at 10 µM;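 active = inhibition of 50% or more, scaled per plate between neutral and stimulator controls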
KLK7 zymogen act: activates the human kallikrein-7 zymogen | P49862 | activation, % at 7 µM | purified proKLK7, EDANS-DABCYL substrate fluorescence; 100% is mature enzyme control, 0% vehicle | 370,000 compounds, 0.9% hits;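 active = activation above the mean of all tested compounds plus 3 SD, computed per campaign excluding outliers beyond control limits, cut at about 13% in these data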
ADAM10 confirm: human ADAM10 inhibition, confirmation; inhibition, % at 6.95 µM; 2,100 compounds, 1% hits; AID 743208; ADAM10 QFRET peptide cleavage, EDANS fluorescence; shares compounds with ADAM10 inh;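 active = inhibition above about 20% chosen separately for each screening run, limit read from the data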
ADAM17 counter: inhibits human ADAM17 in ADAM10 exosite counter-screen; shares compounds with ADAM10 inh; ADAM17 QFRET peptide cleavage, EDANS fluorescence; inhibition, % at 6.95 µM; 2,100 compounds, 0.5% hits; AID 743214;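 active = mean triplicate inhibition above the solvent-only control wells' mean plus 3 SD, cut at about 12% in these data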
Hits are given with their value; – = inactive; ? = inconclusive; · = not tested or not shown; ! = repeats disagree. Hits are enriched below; roughly 4.7% of the tested compounds scored in any of these assays.

SMILES	ADAM10 inh	DSG3 Ab inh	ADAM17 inh	rCAG RNA binder	MPTP block	KLK7 zymogen act	ADAM10 confirm	ADAM17 counter
COc1ccc(CCNC(=O)Cc2ccc(NS(=O)(=O)c3ccc(F)cc3)cc2)cc1OC	–	–	–	–	–	–	·	·
CC1CN(c2nc3ccccc3nc2SCC(=O)N2CCN(S(=O)(=O)c3ccc(F)cc3)CC2)CC(C)O1 (stereo not given)	–	·	–	–	·	–	·	·
COC(=O)[C@]12C[C@H](CC(=O)NCCC(C)C)C(=O)N(Cc3cccc4ccccc34)C1=C[C@H](COCc1ccccc1)O[C@@H]2C	–	·	–	–	·	–	·	·
C/C(=N/NC(=O)c1ccc(C)s1)c1ccncc1	20.5	–	–	–	–	–	–	–
Cc1[nH]c2ccccc2c1N=Nc1ccccc1F	29.8	–	–	–	–	–	–	–
Cc1cc(Nc2ccccc2)n(-c2nc3ccccc3[nH]2)n1	20.9	·	–	–	–	–	–	–
CCOc1cc(S(=O)(=O)Nc2ccc(CC)cc2)ccc1Cl	24.9	–	–	–	–	–	–	–
CC(=O)c1sc2nc(C)cc(C)c2c1N	–	–	–	–	–	–	·	·
CC(C)NC(=O)c1c(CSc2ccccc2)noc1C(=O)NCc1ccccc1	80.6	–	–	–	–	–	–	–
Cc1cc(N2CCNC[C@H]2C)ccc1N1CCS(=O)(=O)CC1	–	·	–	–	·	–	·	·
COc1ccc(CNC(=O)C2(c3ccc(Cl)cc3)CC2)cc1	20.8	–	–	–	–	–	–	–
FC(F)(F)c1cc(CCN2C(=S)NC[C@@H]2Cc2ccccc2)cc(C(F)(F)F)c1	26.5	–	–	–	–	–	–	–
CCOc1ccc(N2CC(C(=O)Nc3ccc(S(=O)(=O)N4CCCCC4)cc3)CC2=O)cc1 (stereo not given)	–	–	–	–	–	–	·	·
CC(C)[C@H](NC(=O)c1ccc(Cl)cc1)C(=O)OCC(=O)N1CCN(c2ccccc2)CC1	–	–	–	–	–	–	·	·
CC(C)CCNC(=O)C(c1ccc(O)cc1)N(Cc1cccs1)C(=O)C1COc2ccccc2O1 (stereo not given)	22.3	–	–	–	–	–	–	–
COc1ccc(C(=O)Nc2ccccc2C(=O)N2CCOCC2)cc1OC	20.6	–	–	–	–	–	–	–
O=C(COC(=O)c1cc(-c2cccs2)nn1-c1ccccc1)Nc1ccc(Cl)c([N+](=O)[O-])c1	20.8	–	–	–	–	–	–	–
CCOC(=O)COc1ccc(C(C)c2ccc(NC(=O)OC(C)(C)C)cc2)cc1 (stereo not given)	20.6	·	–	–	·	–	–	–
CCCCCCC(=O)NC1CCCCN(Cc2cccc(Cl)c2)C1=O (stereo not given)	–	·	–	–	·	–	·	·
CCOc1ccc(NC(=S)Nc2cc(-c3ccccc3)[nH]n2)cc1	23.1	–	–	–	–	–	–	–
CC(=O)N(C)c1ccc(NC(=O)Nc2ccc(C)cc2)cc1	–	–	–	–	–	–	·	·
COc1ccc(S(=O)(=O)NC(C)C(=O)Nc2ccc3c(c2)OCCO3)cc1OC (stereo not given)	–	?	–	–	–	–	·	·
COc1ccc(C)cc1S(=O)(=O)N1c2ccc(C)cc2C2CN(C)CCC21 (stereo not given)	–	–	–	–	–	–	·	·
Cc1ccc(C(=O)OCC(=O)NCc2ccco2)cc1S(=O)(=O)N1CCOCC1	–	–	–	–	–	–	·	·
O=C1OCCN1C(=O)[C@H]1[C@H](c2ccc([N+](=O)[O-])cc2)C(c2cccc(Cl)c2)=NN1c1ccc(Br)cc1	23.6	–	–	–	–	–	–	–
O=C(Nc1ccccc1)Nc1nnc(-c2ccccc2)s1	–	–	–	–	–	–	·	·
O=C(CCNc1cc(Cl)cc(Cl)c1)c1cccs1	21.5	–	–	–	–	–	–	–
CC(C)NC(=O)CSc1ccccc1C(=O)N1CCN(S(=O)(=O)Cc2ccccc2)CC1	–	–	–	–	–	–	·	·
CC1(C)CC(=O)C=C(c2ccc(COC(=O)C(c3ccccc3)c3ccccc3)cc2)C1=O	20.1	–	–	–	–	–	–	–
